About 79,000 compounds went through this panel and 15% of them were active in at least one assay; those are over-represented in the sample as a whole. Values without a mark were called inactive. Activity calls are given as the source filed them. Rule as the data show it: active = growth inhibition above about 70%; inactive = the rest.
Columns and labels:
[1] = NCI Yeast Anticancer Drug Screen. Data for the rad50 strain (AID 155);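 also: 0% = growth of vehicle-only cultures of the same strain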; conditions: S. cerevisiae rad50 strain growth inhibition, stronger effect = higher value
Summary of the method: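 Yeast carrying a defined DNA repair defect were exposed to test compounds, and growth was compared with vehicle-treated controls to give percent inhibition.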

[2] = NCI Yeast Anticancer Drug Screen. Data for the mec2-1 strain (AID 157); conditions: S. cerevisiae mec2-1 strain, stronger effect = higher value
Summary of the method: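 Readout is yeast growth inhibition, normalised to vehicle-treated controls, in the mec2-1 strain exposed to compound.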

[3] = NCI Yeast Anticancer Drug Screen. Data for the sgs1 mgt1 strain (AID 161);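 also: 0% = growth of cultures given vehicle only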; conditions: S. cerevisiae sgs1 mgt1 strain, stronger effect = higher value
Summary of the method: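 Percent growth inhibition was derived by comparing compound-exposed mutant yeast with vehicle-exposed cultures. The strain carries alterations in DNA damage repair.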

[4] = NCI Yeast Anticancer Drug Screen. Data for the cln2 rad14 strain (AID 165);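 also: 0% = growth equal to vehicle treated cultures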; conditions: S. cerevisiae cln2 rad14 strain, stronger effect = higher value
Summary of the method: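 Relative to vehicle controls, growth inhibition of compound-treated cln2 rad14 yeast was recorded.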

[5] = NCI Yeast Anticancer Drug Screen. Data for the bub3 strain (AID 167); conditions: S. cerevisiae bub3 mutant strain, stronger effect = higher value
Summary of the method: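 Compounds were applied to a genetically altered yeast strain carrying a cell-cycle control defect. Growth inhibition was scored against vehicle-treated controls.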

[6] = NCI Yeast Anticancer Drug Screen. Data for the mlh1 rad18 strain (AID 175); conditions: S. cerevisiae mlh1 rad18 strain growth inhibition, stronger effect = higher value
Summary of the method: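 Test agents were incubated with a yeast strain of defined genotype (DNA damage repair defect). Inhibition of growth was derived by comparison with vehicle-exposed cultures.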

[7] = at 5.0 µM (retest, dose inferred, filed as 0.5)
[8] = at 50.0 µM (retest, dose inferred, filed as 5.0)

| SMILES | growth inhibition [1, 7] | growth inhibition [1, 8] | growth inhibition ([1]; at 50.0 µM) | growth inhibition [2, 7] | growth inhibition [2, 8] | growth inhibition ([2]; at 50.0 µM) | growth inhibition [3, 7] | growth inhibition [3, 8] | growth inhibition ([3]; at 50.0 µM) | growth inhibition [4, 7] | growth inhibition [4, 8] | growth inhibition ([4]; at 50.0 µM) | growth inhibition [5, 7] | growth inhibition [5, 8] | growth inhibition ([5]; at 50.0 µM) | growth inhibition [6, 7] | growth inhibition [6, 8] | growth inhibition ([6]; at 50.0 µM) |
| --- | --- | --- | --- | --- | --- | --- | --- | --- | --- | --- | --- | --- | --- | --- | --- | --- | --- | --- |
| C[P+](c1ccccc1)(c1ccc(Cl)cc1)c1ccc(Cl)cc1 | -26% | 72% (active) | 50.6% | -3% | 28% | 28.7% | 0% | 81% (active) | 71.9% (active) | -3% | 1% | -39.3% | -1% | 75% (active) | 69.5% | 12% | 59% | 46.9% |
| O=C1c2ccc(Cl)cc2C(=O)c2cc(Cl)ccc21 | 7% | 99% (active) | 91.9% (active) | 11% | 98% (active) | 46.5% | 3% | 99% (active) | 65.3% | -12% | 99% (active) | 14.3% | 19% | 99% (active) | 89.2% (active) | 8% | 99% (active) | 77% (active) |
| CC(/C=C/C(O)=C1/C(=O)CNC1=O)=C\[C@@H](C)[C@H]1O[C@@]2(C)O[C@H](C(=O)[C@@H]3O[C@@]32C)[C@@H]1C | 98% (active) | 99% (active) | 91.8% (active) | 99% (active) | 99% (active) | 94.5% (active) | 98% (active) | 98% (active) | 94.2% (active) | 97% (active) | 95% (active) | 90.8% (active) | 98% (active) | 99% (active) | 93.4% (active) | 98% (active) | 98% (active) | 90.3% (active) |
| Cc1ccc2c(c1)-c1c(c3c(c4c1-c1cc(C)ccc1CC4)C(=O)OC3=O)CC2 | 14% | 72% (active) | 43.9% | 10% | 43% | 16.7% | 2% | 59% | 12.2% | 14% | 41% | 3.45% | 4% | 47% | 7.65% | 9% | 56% | 36.5% |
| Cc1ccccc1NC(=O)c1cc2cc(N=Nc3ccccc3C(=O)O)ccc2oc1=O | 7% | 81% (active) | 91.4% (active) | -10% | 65% | 83.5% (active) | 15% | 90% (active) | 96.5% (active) | 9% | 46% | 90.3% (active) | 7% | 78% (active) | 82.7% (active) | 8% | 49% | 96.5% (active) |
| O=c1c2cc(Br)ccc2ncn1COCc1ccccc1 | 21% | 20% | 7.3% | 11% | 11% | -4.1% | 21% | 19% | 87.2% (active) | 24% | -12% | 54% | 15% | -21% | 83.5% (active) | 27% | 24% | 43.3% |
| N#CC12CC3=C(N=C1NC1=C(CCc4ccccc41)C2)c1ccccc1CC3 (configuration not stated) | 24% | 51% | 57.8% | 19% | 34% | 42.8% | 20% | 44% | 48.5% | 18% | 29% | 17.9% | 23% | 45% | 51.1% | 20% | 60% | 24.6% |
| Cc1ccc([N+](=O)[O-])cc1Cl | -3% | -4% | -4.35% | 2% | -2% | -8.45% | 1% | -1% | -2.6% | -2% | -1% | 93.2% (active) | -3% | -4% | -3.85% | -1% | -6% | -2.45% |
| CCCCNc1ccc(C(=O)OC2CCN(C)CC2)c(Cl)c1 | 99% (active) | 96% (active) | 97% (active) | 99% (active) | 97% (active) | 94.5% (active) | 99% (active) | 98% (active) | 95.9% (active) | 98% (active) | 96% (active) | 84% (active) | 99% (active) | 97% (active) | 96.3% (active) | 99% (active) | 96% (active) | 92.8% (active) |

From PubChem BioAssay (NCI)
